# Screening results (PubChem BioAssay)
# INS promoter inh: inhibitors of insulin promoter-driven GFP, primary screen, imaging, TRM-6 cells (human fetal islet line), eGFP reporter, cell count | reporter expression induced with tamoxifen | inhibition, % at 2 µM | 130,000 compounds, 0.9% hits | AID 1273, 2008;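 active = inhibition above the mean plus 3 SD, with well images judged a real hit on visual review, cut at about 60% in these data, passing the limit was not always enough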
# bCat KO growth: primary screen for growth suppressors in beta-catenin knockout HCT116 cells (colon tumor, human) | HCT116 beta-catenin knockout viability, CellTiter-Glo, 60 h; active compounds read low | viability, % at 10 µM | 140,000 compounds, 1.5% hits | AID 818, 2007;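 active = viability at or under a set limit, the compound median less 4 SD, cut at about 6% in these data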;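 note: 0% = Hyamine 1622 control at 20 µM and 100% = untreated cell control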
# L major viab: Leishmania major promastigote growth inhibition, primary screen; 200,000 compounds, 9% hits; Leishmania major promastigotes, resazurin fluorescence viability; inhibition, % at 10 µM; in the data active = inhibition above about 50%;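 note: promastigotes grown with compound for 44 hours at 28 °C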
# Autophagy HCS: autophagy modulators in MEF cells, primary screen, imaging, high-content, MEF GFP-LC3; MEF GFP-LC3 puncta imaging; test concentration mostly 10 µM; calls only at 10 µM (by protocol); 190,000 compounds, 0.98% hits;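 active = percentage of spot-positive cells more than 3 SD above its plate mean, without a fluorescence outlier flag or 80% toxicity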;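 note: spot-positive cell cutoff set from DMSO-treated cells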
# PTEN del growth: growth suppression of PTEN-null HCT116, primary screen, cell-based, CellTiter-Glo | HCT116 PTEN-null viability, 60 h; active compounds read low | viability, % at 10 µM | 140,000 compounds, 1.2% hits | AID 827, 2007;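 active = viability at or below a set limit, 4 SD under the median of all tested compounds, cut at about 3.7% in these data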;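 note: PTEN knockout HCT116 line with beta catenin targeted HCT116 as companion control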
# Ins promoter up: insulin promoter activators in MIN6 cells, imaging, high-content screening, mouse beta cells | MIN6 insulin promoter-GFP reporter; active compounds read high | z-score at 5 µM | 190,000 compounds, 0.3% hits | AID 1625, 2009;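 active = z-score above 3 at 5 µM with at least 500 cells counted in the well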
# The depositor's hits bear a star; i = inactive; / = no result shown; + = active, no number. Most compounds without a hit are left out; they make up all but 9.6% or so of the library.
SMILES,INS promoter inh,bCat KO growth,L major viab,Autophagy HCS,PTEN del growth,Ins promoter up
COc1ccc(CCNC(=O)N2c3ccccc3Sc3ccccc32)cc1,22,/,68*,i,/,/
Cc1ccc(C2=NN(CCC(=O)NCc3ccc4c(c3)OCO4)C(=O)CC2)cc1,16,79,42,i,84,-1.4
O=C1Nc2ccc(Cl)cc2/C1=C/C1CC=CCC1 (configuration not stated),3,23,96*,i,22,0.43
Cc1cccc(-c2nc(NCCCN3CCOCC3)c3ccccc3n2)c1,-24,33,100*,i,46,-0.17
O=[N+]([O-])c1ccc2nc(/C=C/c3ccc(Cl)cc3)[nH]c2c1,30,2.1*,16,i,2.8*,-0.95
COC(=O)c1cc(C(=O)Nc2ccc(S(N)(=O)=O)cc2)cc([N+](=O)[O-])c1,/,/,61*,i,/,0.25
Cc1ccc(S(=O)(=O)N2CCCC2C(=O)NCCc2ccccc2)cc1 (configuration not stated),/,/,-2,i,/,-0.36
Cc1cccc(Oc2ccc(S(=O)(=O)N3CCCCC3)cc2N)c1,/,/,80*,i,/,-0.25
Cc1ccc(NC(=O)c2cc(Cl)ccc2[N+](=O)[O-])cc1C,-44,86,15,i,91,-0.46
O=C(Nc1ccccc1-c1nnn(CC(=O)N2CCOCC2)n1)c1ccc(F)cc1,/,/,-4,i,/,0.17
O=C(CSc1cccc(C(F)(F)F)c1)Nc1cc(S(=O)(=O)N2CCCC2)ccc1Cl,-44,63,55*,i,63,-0.06
O=C(COC(=O)c1ccccc1C(=O)c1ccc(Cl)c([N+](=O)[O-])c1)NC1CCCCCC1,29,80,-3,i,94,0.45
O=C(Nc1cccc(S(=O)(=O)N2CCCCC2)c1)c1c2c(nc3ccccc13)CCN(Cc1ccccc1)C2,-19,68,90*,+,68,/
O=C(CN1CCCc2ccccc21)N/N=C/c1ccccc1,/,91,12,i,79,1.4
CC(C(=O)Nc1cc([N+](=O)[O-])ccc1Cl)N1CCN(c2ccc(O)cc2)CC1 (configuration not stated),72*,85,12,i,93,-1.4
CCOc1ccc(C2NC(=O)C(C#N)=C(S)N2c2ccc(OC)cc2)cc1OC (configuration not stated),80*,93,-4,i,95,0.16
N#C/C(C(=O)c1ccccc1)=C1/SC=C(N)N1c1ccccc1,-294,97,-2,i,92,6*
CCOC(=O)c1sc2ccccc2c1OC(=O)c1ccccc1,11,93,-8,i,98,-0.23
CSc1oc(-c2cccs2)nc1S(=O)(=O)c1ccccc1,/,/,/,/,/,-0.43
COC(=O)C1=C(NC(=O)c2ccccc2C)CCS1,/,/,6,+,/,0.63
CC(=O)n1cc([C@@H]2C=C(C(=O)N3CCN(Cc4ccccc4)CC3)O[C@H](OCc3ccc(CO)cc3)C2)c2ccccc21,/,/,97*,i,/,-1.5
CCOCc1cn(CC(=O)c2ccc([N+](=O)[O-])cc2)c(C)nc1=N,21,42,-2,i,64,-1.5
CS(=O)(=O)N1CCc2cc(-c3csc(NC(=O)C(c4ccccc4)c4ccccc4)n3)ccc21,28,94,94*,i,88,-1.6
COc1ccc(C2=NC(=O)/C(=C\c3cc(OC)c(OC)c(OC)c3)O2)cc1,-20,92,-3,i,100,3*
CN(C)c1ccc(CNCCC2CCOC(C)(C)C2)cc1 (configuration not stated),-21,94,94*,i,88,-0.79
SMILES,INS promoter inh,bCat KO growth,L major viab,Autophagy HCS,PTEN del growth,Ins promoter up
CC1(C)Cc2ccccc2C(c2cc3ccccc3oc2=O)=N1,-31,35,30,i,37,/
O=C(CSc1nnc(CNC(=O)c2cccs2)o1)NC1CCCC1,22,87,-5,i,88,0.52
CCCCC(=O)NC(=S)NNC(=O)CC,-192,106,-2,i,103,0.46
COc1cccc(OCCSc2nc(C)c(Cc3ccccc3)c(=O)[nH]2)c1,47,/,-4,i,/,-0.46
CCOc1cc(C(N)=O)cc(Cl)c1OCc1ccccc1,/,/,2,i,/,0.88
CCC1Oc2ccccc2N(CC(=O)Nc2ccc3c(c2)OCCO3)C1=O (configuration not stated),-23,89,6,i,83,/
CCC(C)(C)NC(=O)C(c1ccccc1)N(Cc1cccs1)C(=O)Cn1nnc2ccccc21 (configuration not stated),5,/,68*,i,/,/
Cc1cccc(C)c1OC(=O)C(c1ccccc1)c1ccccc1,-7,79,89*,i,80,0.47
